# HCMV antiviral = qHTS Assay for inhibitors of the human cytomegalovirus (HCMV); HFF cells, HCMV-luciferase reporter, 72 h; hits give low values; activity change, negative = inhibition, % at 57.5 µM; actives 4.5% (n = 410,000); in the data active means activity change below about -60%; inconclusive means no clear call, values can overlap the other calls; inactive means above about -39%; further: on the % scale 0 is the no-effect control and ±100 the full control effect
#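 After 16 h attachment at 37C, HFF cells received test compound and HCMV-luciferase (1 PFU/cell); reporter luminescence read 72 h later, data normalized against buffer-only and known inhibitor Salinomycin.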
# Pf growth 48h = Primary qHTS for delayed death inhibitors of the malarial parasite plastid, 48 hour incubation | actives 5.9% (n = 310,000) | P. falciparum luciferase growth in erythrocytes, 48 h | Potency, µM (series often up to 28.7 µM), without a hit: top-dose activity change, negative = inhibition, most hits filed as inhibitors | AID 504832, 2011; further: potency means the concentration at half of the fitted maximal effect; on the % scale 0 is the no-effect control and ±100 the full control effect
#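 Compounds are pin-transferred into medium, infected erythrocytes (2% hematocrit, 0.1% parasitemia final) are added, and plates sit one parasite generation at 37 C in 5% CO2. Detection reagent is then added and luminescence measured.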
# Pf growth 96h = Primary qHTS for delayed death inhibitors of the malarial parasite plastid, 96 hour incubation; actives 6.9% (n = 320,000); P. falciparum luciferase reporter growth, 96 h; Potency, µM (series often up to 28.7 µM), without a hit: top-dose activity change, negative = inhibition, actives largely listed as inhibitors; further: potency means the concentration at half of the fitted maximal effect; on the % scale 0 is the no-effect control and ±100 the full control effect
#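 Readout is luminescence from an integrated firefly luciferase in P. falciparum. Red cells, 2% hematocrit and 0.05% parasitemia final, were cultured with compound through two parasite generations (96 hours) at 37 C, 5% CO2.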
# CHX counter = Cycloheximide Counterscreen for Small Molecule Inhibitors of Shiga Toxin. cell reporter, cycloheximide protein synthesis inhibition counterscreen. max response, %. actives 12% (n = 300,000). AID 2314, 2010; in the data active means max response mostly above about 13%, no sharp cut-off; inactive means mostly below about 14%; further: read at 38.3 µM for the half of the compounds with a filed dose; 0% is about no effect
# Shiga toxin inh = A qHTS for Small Molecule Inhibitors of Shiga Toxin; Vero cells, Shiga toxin protein synthesis inhibition reporter; inhibition, % at 38.7 µM; actives 9.2% (n = 290,000); AID 2315, 2010; in the data active means inhibition mostly above about 28%, no sharp cut-off; inactive means mostly below about 43%; further: 0% is about no effect
# Active calls of the source: *; i = inactive; ? = inconclusive; . = no result shown; + = active, no number; ! = a repeat was not active. Sampled rows, rich in hits. Any-hit rate of the full collection: about 20%. Unless noted, the call rests on the fitted dose curve; in most records, active means well fitted inhibition curve with a large enough effect; inconclusive means small, poorly fitted or top-dose-only effect, or another doubt; inactive means no such curve, though single readings can be large or run the other way.
SMILES,HCMV antiviral,Pf growth 48h,Pf growth 96h,CHX counter,Shiga toxin inh
Cc1ccccc1OCC(=O)Nc1ccc(OCc2cc(=O)n3ccccc3n2)cc1,-30,.,.,.,.
C#Cc1cccc(Nc2nc(NCc3ccccc3OC)nc3ccsc23)c1,-79*,.,.,.,.
C=C(C)CSc1cc(C)c(C#N)c2nc3ccccc3n12,-75*,?,?,0,10
Nc1ccccc1C#Cc1ccccc1,23,166%,94%,64*,88*
CCCOc1ccc(C(=O)Nc2ccc(C)cc2[N+](=O)[O-])cc1,-3,43%,1%,-2,6
Cc1ccc2nc(NC(=O)CCn3cccc3)sc2c1,-16,90%,?,22*,53*
Cc1ccc(C[n+]2cccc(-c3ccccc3)c2)c(C)c1,-96*,0.93µM*,0.33µM*,-4,-14
COc1cccc(Cn2c(=O)n(CC3CCC(C(=O)N4CCOCC4)CC3)c(=O)c3sccc32)c1 (configuration not stated),-31,.,.,.,.
COc1ccc(C(=O)N=c2sc3ccccc3n2C)cc1,200,351%,463%,53*,107*
CCCN(CCC)S(=O)(=O)c1ccc(NC(=O)C2CCCO2)cc1 (configuration not stated),12,?,9.3µM*,-3,0
O=C(Nc1ccncc1)c1cc(S(=O)(=O)N2CCCC2)ccc1Cl,21,.,.,.,.
CCOc1ccc(C(=O)NC(C)CCc2ccccc2)cc1 (configuration not stated),28,-4%,-32%,28*,29*
O=C1CC(=O)N(c2ccccc2)N1c1ccccc1,17,4%,46%,-3,1
CCOc1ccccc1-c1ccc2nccn2c1,-3,.,.,.,.
OCCOCCn1c(-c2ccccc2)nc(=S)c2c1CCCC2,-9,.,10µM*,-5,-6
CCCC[C@@H]1CNCCN1CCc1cccc2ccccc12,12,?,?,.,.
CC(=O)CN1C(=O)NC(c2ccccc2)(c2ccccc2)C1=O,-31,19%,18%,-1,4
O=C(CN1C(=O)c2cccnc2Sc2ccccc21)Nc1cc(F)ccc1F,16,.,.,.,.
Cc1cc(C)c(C#N)c(SCC(=O)NC(C)(C)C)n1,2,.,7.4µM*,-9,-14
COc1ccc(-c2c(C)c3ccc(O)cc3oc2=O)cc1,-11,48%,55%,53*,50*
CC(C)COc1ccc(C(=O)NCC2OCCc3ccccc32)cc1 (configuration not stated),7,.,.,.,.
CCCn1nc2cc(C(=O)NC3CCCc4ccccc43)ccc2c1OCC (configuration not stated),?,?,?,0,-20
CSc1nc(-c2ccccc2)cn1-c1ccc(NC(C)=O)cc1,37,59%,39%,35*,79*
Cc1ccc(-n2cc(-c3ccc([N+](=O)[O-])cc3)[nH]c2=S)c(C)c1,-64*,?,-101%,3,13
Cn1cc(C(=O)N/N=C/c2cccs2)c2ccccc21,121,?,?,39*,67*
SMILES,HCMV antiviral,Pf growth 48h,Pf growth 96h,CHX counter,Shiga toxin inh
CC(C)N(Cc1ccccc1)C(=S)NC1CCCCC1,-1,-8%,?,-2,3
CCOC(=O)C1CCCN(C(=O)c2ccc3nc(-c4ccccc4)c(-c4ccccc4)nc3c2)C1 (configuration not stated),-25,?,13µM*,10,-7
c1ccc(C2CN3CCSC3=N2)cc1 (configuration not stated),0,2.7µM*!,1.9µM*!,-1,-8
COc1ccc(C)cc1NC(=O)CN1C(=O)COc2ccc(S(=O)(=O)NC3CCCC3)cc21,-5,.,.,.,.
O=C(COC(=O)c1ccc(Br)cc1)NC(=O)NCc1ccccc1,-1,6%,34%,.,.
COc1ccc(CCNC(=O)c2ccc3c(c2)OCO3)cc1,-14,32%,-3%,27*,62
CCc1ccc(OCC(=O)NC(=S)Nc2cccc(CO)c2)c(Br)c1,67,143%,.,22*,41
COc1ccc(-n2c(C)nc(=O)c(-c3ccccc3)c2C)cc1,4,-19%,9.3µM*,-3,-3
CC(C(=O)NCc1cccnc1)c1ccc([N+](=O)[O-])cc1 (configuration not stated),-4,0%,-26%,0,-8
CC(=O)c1c(C(C)=O)c(C)n(NC(=O)c2ccc(Cl)cc2)c1C,-19,.,6%,-5,-4
CCCCCn1cnc2sc(CC)cc2c1=O,-4,169%,201%,66*,+
CCCC(=O)N1CCC1(C)C(=O)Nc1ccc2nc(C)ccc2c1 (configuration not stated),31,.,.,.,.
Cc1ccc(CNC(=O)CO/N=C/c2ccc3c(c2)OCO3)cc1,12,-8%,23%,-2,-5
c1ccn(-c2ccc(-c3ccn[nH]3)cc2)c1,29,363%,i,37*,91*
Cc1ccccc1NC(=O)CSc1nc(-c2cccs2)nc2cc(=O)[nH]n12,-6,?,-4%,.,.
Cn1c(=O)c(C(=O)NCC2CCCO2)c(O)c2ccccc21 (configuration not stated),-34,?,4%,27*,45
COc1ccccc1N1CCN(C(=O)CN2C(=O)C3CCCCC3C2=O)CC1 (configuration not stated),8,8%,21%,28*,77*
NC(=O)c1sc2nc3c(c(-c4ccco4)c2c1N)CCC3,-73*,-3%,13%,-2,-9
Cc1cc(C)n(C(=O)/C=C/c2cccs2)n1,20,25%,10%,29*,64*
Cc1ccc(Cn2c(C(=O)O)c(CNC3CCCCC3)c3ccc(C)cc32)cc1,32,.,.,.,.
O=C(CCCc1ccccc1)NCc1cn2ccsc2n1,23,14%,15%,17*,15
COc1ccc2c(c1)CCc1cnoc1-2,-17,.,.,.,.
O=C(NCc1cccnc1)Nc1ccccc1,-17,18%,-18%,5,5
O=[N+]([O-])c1cccc2ccc(N3CCOCC3)nc12,16,45%,?,11,.
